Experimental findings from paper PMC7862700, “An all-to-all approach to the identification of sequence-specific readers for epigenetic DNA modifications on cytosine” are described below.

Common to all, as to assay: DAPPL (digital affinity profiling via proximity ligation, sequencing); 10 mM Tris-HCl pH 7.5, 50 mM NaCl, 1 mM DTT, 4% glycerol, room temperature, 30 min; GST-TFs on glutathione beads, 16-mer random dsDNA library, 0.1% formaldehyde crosslink after washing; high values mean tight binding
What all share (settings): protein: recombinant; tags: N-terminal GST; dsDNA, one strand shown

The target in one experiment is T1, FLI1 (Homo sapiens, UniProt Q01543 1-452).
T1 sequence: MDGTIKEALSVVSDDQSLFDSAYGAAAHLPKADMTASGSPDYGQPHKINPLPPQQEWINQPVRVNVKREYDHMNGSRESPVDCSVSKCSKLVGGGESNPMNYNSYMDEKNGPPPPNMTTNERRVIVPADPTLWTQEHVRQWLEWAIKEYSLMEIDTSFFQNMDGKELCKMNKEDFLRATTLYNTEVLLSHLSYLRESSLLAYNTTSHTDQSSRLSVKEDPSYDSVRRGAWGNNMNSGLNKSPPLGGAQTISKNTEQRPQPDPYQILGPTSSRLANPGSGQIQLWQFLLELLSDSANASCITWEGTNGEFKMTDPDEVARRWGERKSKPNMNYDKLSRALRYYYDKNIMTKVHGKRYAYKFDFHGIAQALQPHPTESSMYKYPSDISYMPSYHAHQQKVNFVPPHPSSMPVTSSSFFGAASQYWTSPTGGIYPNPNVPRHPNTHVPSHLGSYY
The gist of the method: (§1)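 Human transcription factors fused to GST were expressed in yeast, captured on glutathione beads, given DNA barcodes and pooled with a GST-only negative control. Pools were incubated with 200 nmole of a 16-mer random double-stranded DNA library in Tris/NaCl/DTT/glycerol buffer at room temperature for 30 min. They were then washed, crosslinked with 0.1% formaldehyde, proximity-ligated (BsaI/T4 ligase, 1 h, 37 °C), PCR-amplified and sequenced on an Illumina NextSeq500. Binding signal is each 6-mer's read frequency for a factor divided by its frequency for the GST control.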

The next experiment deals with SPIB (Homo sapiens, UniProt Q01892 1-262). The gist of the method: as §1
Chain of SPIB (Q01892 whole entry): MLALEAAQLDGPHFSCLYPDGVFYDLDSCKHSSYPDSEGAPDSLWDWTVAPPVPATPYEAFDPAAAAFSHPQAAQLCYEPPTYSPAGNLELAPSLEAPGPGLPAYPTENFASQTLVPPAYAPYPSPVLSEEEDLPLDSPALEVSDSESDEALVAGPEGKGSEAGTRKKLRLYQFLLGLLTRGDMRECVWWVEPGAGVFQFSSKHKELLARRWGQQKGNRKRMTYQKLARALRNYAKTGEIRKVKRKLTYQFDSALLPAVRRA
The next experiment deals with T2, ELK3 (Homo sapiens, UniProt P41970 1-407).
T2 sequence: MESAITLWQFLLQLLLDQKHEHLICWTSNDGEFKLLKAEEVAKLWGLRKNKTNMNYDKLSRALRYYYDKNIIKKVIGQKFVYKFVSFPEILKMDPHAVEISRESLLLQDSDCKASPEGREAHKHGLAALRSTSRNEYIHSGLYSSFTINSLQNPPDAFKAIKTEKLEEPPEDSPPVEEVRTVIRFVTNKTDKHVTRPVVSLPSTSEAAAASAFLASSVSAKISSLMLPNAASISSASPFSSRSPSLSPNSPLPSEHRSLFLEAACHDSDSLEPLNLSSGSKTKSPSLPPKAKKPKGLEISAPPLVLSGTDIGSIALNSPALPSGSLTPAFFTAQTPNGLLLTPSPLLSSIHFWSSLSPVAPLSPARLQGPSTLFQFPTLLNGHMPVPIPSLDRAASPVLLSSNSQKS
The gist of the method:
as §1

Another experiment concerns the target ELF4 (Homo sapiens, UniProt Q99607 1-663). In outline:
as §1

Another experiment has as its target T3, ELK4 (Homo sapiens, UniProt P28324-2 1-405).
T3 sequence: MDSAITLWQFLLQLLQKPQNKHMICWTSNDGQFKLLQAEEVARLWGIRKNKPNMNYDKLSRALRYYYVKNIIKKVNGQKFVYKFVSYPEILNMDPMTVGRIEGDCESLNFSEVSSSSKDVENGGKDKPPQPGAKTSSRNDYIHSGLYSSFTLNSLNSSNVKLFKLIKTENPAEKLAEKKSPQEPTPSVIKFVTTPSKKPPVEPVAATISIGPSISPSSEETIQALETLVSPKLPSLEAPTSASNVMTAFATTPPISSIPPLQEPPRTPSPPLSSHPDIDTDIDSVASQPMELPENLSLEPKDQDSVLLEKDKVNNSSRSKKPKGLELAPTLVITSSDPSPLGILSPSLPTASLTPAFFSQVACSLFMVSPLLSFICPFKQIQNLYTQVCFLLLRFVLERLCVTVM
The gist of the method:
as §1

The target in a further experiment is T4, ETV2 (Homo sapiens, UniProt O00321 1-342).
T4 sequence: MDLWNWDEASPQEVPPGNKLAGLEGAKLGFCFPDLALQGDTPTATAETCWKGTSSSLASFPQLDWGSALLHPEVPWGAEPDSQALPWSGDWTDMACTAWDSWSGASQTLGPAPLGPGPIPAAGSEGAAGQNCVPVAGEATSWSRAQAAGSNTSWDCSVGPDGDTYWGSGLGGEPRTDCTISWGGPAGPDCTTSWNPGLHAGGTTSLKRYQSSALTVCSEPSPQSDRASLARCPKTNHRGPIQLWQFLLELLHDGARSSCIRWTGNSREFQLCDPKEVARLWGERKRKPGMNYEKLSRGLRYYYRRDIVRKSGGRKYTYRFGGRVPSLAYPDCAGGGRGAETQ
In outline:
as §1

For a further experiment, the target named is ETV1 (Homo sapiens, UniProt P50549 1-477). In outline: as §1
Chain of ETV1 (P50549 whole entry): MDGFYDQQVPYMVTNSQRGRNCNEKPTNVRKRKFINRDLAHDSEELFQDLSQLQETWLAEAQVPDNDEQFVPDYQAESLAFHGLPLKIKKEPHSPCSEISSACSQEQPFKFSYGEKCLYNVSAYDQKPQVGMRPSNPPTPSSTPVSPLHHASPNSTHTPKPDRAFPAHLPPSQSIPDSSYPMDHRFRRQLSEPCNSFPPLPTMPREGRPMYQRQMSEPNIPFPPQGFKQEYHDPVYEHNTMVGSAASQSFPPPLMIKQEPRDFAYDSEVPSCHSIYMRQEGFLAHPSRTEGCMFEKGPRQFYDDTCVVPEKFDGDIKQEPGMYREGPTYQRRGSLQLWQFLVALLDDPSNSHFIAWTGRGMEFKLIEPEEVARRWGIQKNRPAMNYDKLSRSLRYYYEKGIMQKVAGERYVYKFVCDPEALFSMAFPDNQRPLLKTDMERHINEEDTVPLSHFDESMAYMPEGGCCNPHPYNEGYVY
A further experiment concerns the target T5, ETV3L (Homo sapiens, UniProt Q6ZN32 1-361).
T5 sequence: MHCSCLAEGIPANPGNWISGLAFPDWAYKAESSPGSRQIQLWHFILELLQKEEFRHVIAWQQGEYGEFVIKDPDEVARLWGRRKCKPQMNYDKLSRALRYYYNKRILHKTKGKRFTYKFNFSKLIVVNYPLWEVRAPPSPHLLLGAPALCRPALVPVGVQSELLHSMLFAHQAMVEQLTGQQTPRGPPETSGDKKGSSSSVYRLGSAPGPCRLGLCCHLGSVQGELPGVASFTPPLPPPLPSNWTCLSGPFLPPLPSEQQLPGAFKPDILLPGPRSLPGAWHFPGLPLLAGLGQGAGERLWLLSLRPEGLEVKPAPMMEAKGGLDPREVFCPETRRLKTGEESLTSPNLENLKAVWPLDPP
The gist of the method:
as §1

Another experiment deals with T6, ETV3 (Homo sapiens, UniProt P41162-2 1-143).
T6 sequence: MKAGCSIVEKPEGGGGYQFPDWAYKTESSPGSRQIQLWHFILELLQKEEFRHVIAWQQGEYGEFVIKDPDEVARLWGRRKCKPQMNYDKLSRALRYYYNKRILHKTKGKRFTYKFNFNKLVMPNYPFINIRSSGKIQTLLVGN
The gist of the method:
as §1

Chain of ELF4 (Q99607 whole entry): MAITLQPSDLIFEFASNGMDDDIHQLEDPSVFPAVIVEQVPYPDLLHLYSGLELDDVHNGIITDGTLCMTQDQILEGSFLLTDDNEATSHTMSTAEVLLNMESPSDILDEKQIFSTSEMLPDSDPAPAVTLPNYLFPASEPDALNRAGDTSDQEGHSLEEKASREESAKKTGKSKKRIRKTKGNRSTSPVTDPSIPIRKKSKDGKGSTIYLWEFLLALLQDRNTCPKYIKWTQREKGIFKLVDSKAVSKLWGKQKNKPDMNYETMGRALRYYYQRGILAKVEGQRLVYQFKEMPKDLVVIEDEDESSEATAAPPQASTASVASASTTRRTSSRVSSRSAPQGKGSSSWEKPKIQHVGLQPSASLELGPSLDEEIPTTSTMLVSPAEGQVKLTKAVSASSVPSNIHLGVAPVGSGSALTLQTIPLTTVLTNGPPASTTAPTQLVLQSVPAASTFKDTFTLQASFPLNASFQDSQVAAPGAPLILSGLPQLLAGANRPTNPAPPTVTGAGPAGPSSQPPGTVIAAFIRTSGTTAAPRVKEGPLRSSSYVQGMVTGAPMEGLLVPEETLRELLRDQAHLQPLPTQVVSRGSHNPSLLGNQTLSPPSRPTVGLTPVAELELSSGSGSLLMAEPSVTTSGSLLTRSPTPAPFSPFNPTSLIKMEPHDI

As to CAAGCT, the binding signal is 1.05 fold enrichment (6-mer frequency, TF over GST control) in the experiment with FLI1; 1.04 fold enrichment (6-mer frequency, TF over GST control) in the experiment with SPIB; 1.03 fold enrichment (6-mer frequency, TF over GST control) with ELK3; 1.02 fold enrichment (6-mer frequency, TF over GST control) with ELF4; 1.13 fold enrichment (6-mer frequency, TF over GST control) with ELK4; 1.02 fold enrichment (6-mer frequency, TF over GST control) with ETV2. In addition, the binding signal with ETV1 is 1.04 fold enrichment (6-mer frequency, TF over GST control); with ETV3L, 1.05 fold enrichment (6-mer frequency, TF over GST control); with ETV3 it was 1.02 fold enrichment (6-mer frequency, TF over GST control).
